KAT2A inh – blocks human GCN5L2 histone acetyltransferase; Q92830; GCN5L2 HAT assay, ThioGlo1 CoA-SH fluorescence; Potency, µM (doses to about 58.9 µM), actives largely listed as inhibitors; actives 0.21% (n = 390,000); AID 504327
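ThioGlo1-coupled HAT assay: 20nM GCN5L2, 70uM acetyl-CoA, 75uM H3(1-25) peptide, pH 7.5. Fluorescence read at 340/540nm at start and after 20 min at room temperature.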
TrxR1 inh – inhibitors of rat thioredoxin reductase 1 | O89049 | Potency, µM (doses to about 114 µM), most hits filed as inhibitors | recombinant rTrxR1, NADPH fluorescence consumption, selenite substrate | actives 1% (n = 390,000) | AID 588453; note: nearly all actives have a fitted effect of over 65% in size
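Rat TrxR1 (90 nM in the dispensed reagent) was pre-reduced with 400 uM NADPH for 5 min at room temperature, then incubated with compound for 15 min. After 400 uM selenite was added, NADPH fluorescence (Ex 340/Em 450 nm) was followed for 8 min.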
TrxR1 substrate – rat thioredoxin reductase 1 substrate activity | purified TrxR1 substrate turnover, NADPH consumption readout | Potency, µM (series often up to 114 µM) | O89049 | actives 0.01% (n = 390,000); note: nearly all actives have a fitted effect of over 50% in size
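Rat TrxR1, dispensed at 90 nM, was prereduced with 400 uM NADPH (final) for 5 min at ~22 deg C, then incubated with compound 15 min before 400 uM selenite. A first-read NADPH fluorescence drop versus no-compound background flagged substrates.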
VDR inh – vitamin D3 receptor (human) inhibition. P11473. actives 0.93% (n = 400,000). Potency, µM, usual class: inhibitors. AID 504847. VDR-SRC2-3 peptide fluorescence polarization, 2 h
Target sequence (P11473 whole entry, looked up): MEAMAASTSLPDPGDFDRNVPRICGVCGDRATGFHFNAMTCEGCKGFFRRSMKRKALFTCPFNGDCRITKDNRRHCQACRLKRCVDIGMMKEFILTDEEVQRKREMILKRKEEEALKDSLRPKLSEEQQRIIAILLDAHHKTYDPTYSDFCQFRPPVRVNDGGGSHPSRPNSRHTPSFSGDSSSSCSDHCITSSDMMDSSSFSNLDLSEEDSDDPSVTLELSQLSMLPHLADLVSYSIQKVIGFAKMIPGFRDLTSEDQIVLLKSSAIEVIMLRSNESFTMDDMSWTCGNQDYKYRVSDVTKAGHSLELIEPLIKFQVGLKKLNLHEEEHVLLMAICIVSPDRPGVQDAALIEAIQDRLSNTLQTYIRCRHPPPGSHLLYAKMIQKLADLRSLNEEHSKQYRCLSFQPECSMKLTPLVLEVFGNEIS
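Inhibition of the VDR/SRC2-3 peptide interaction is quantified by fluorescence polarization. Compounds (23 nl, pintool) incubate with the reagents for 2 hours at ambient room temperature.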
A number is an active result; i = inactive; ? = inconclusive; nt = no result shown; ! = not confirmed by another sample; [ ] = another dose, or the depositor's remark. Only some compounds are listed: those with a hit (about 1.8% of all), similar ones and a draw of the others. Calls come from the whole dose curve; as a rule, active = well fitted curve in the direction sought with a large enough effect; inconclusive = small, poorly fitted or top-dose-only effect, or another doubt; inactive = no such curve, though single readings can be large; an effect the other way counts as inactive or inconclusive.

SMILES	KAT2A inh	TrxR1 inh	TrxR1 substrate	VDR inh
Nc1nnc(CC(=O)N/N=C/c2cc([N+](=O)[O-])cc(Br)c2O)s1	i	35.5µM	i	?
O=C(Cc1ccc([N+](=O)[O-])cc1)Nc1ccc(O)cc1C(=O)O	i	i	i	i
O=c1c2sc3ccccc3c2n(Cc2ccc(Cl)cc2)c(=O)n1Cc1ccco1	i	i	i	i
CC(=O)OCC1=C(C(=O)O)N2C(=O)[C@@H](NC(=O)Cc3cccs3)[C@H]2SC1	i	?	i	?
O=[N+]([O-])c1ccc(Nc2nc(NCCN3CCOCC3)nc(Nc3ccc(I)cc3)n2)cc1	nt	i	i[0.0914 µM]	nt
c1ccc(CNc2ccnc(-c3cccnc3)n2)cc1	?	nt	nt	40µM
CC1CN(S(=O)(=O)c2ccc(C(=O)Nc3nc(-c4cc5ccccc5o4)cs3)cc2)CC(C)O1 (configuration not stated)	i	i	i	i
CCN(CC)c1ccc(S(=O)(=O)N2CCOCC2)cc1NC(=O)COC(=O)/C=C/c1ccco1	nt	i	i	i
COC(=O)[C@@]1(Cc2ccc(OC)cc2)[C@@H]2C(=CC(=O)[C@H]2CC(=O)C(=O)N2CCCC2)CN1C(=O)c1ccccc1	i	i	i	89.1µM
COc1ccccc1CN1CC[C@@]2(CCCN(C(C)=O)C2)C1	i	nt	nt	i
Cc1ccc(S(=O)(=O)ON2C(=O)c3ccccc3C2=O)c(C)c1	i	3.55µM	i	17.8µM
CCc1ccc(-n2c(=O)c3c4c(sc3n(CC(=O)NCCCOC)c2=O)CCCC4)cc1	i	i	i	i
C=C(CN(C)C)C(=O)c1ccc2c(c1)OCO2	nt	1.6µM	i	79µM
O=C(O)c1ccc(-c2ccccc2Cl)o1	i	i	i	141µM!
O=c1c(-c2cc(O)c(O)c(O)c2)coc2cc(O)c(O)c(O)c12	?	nt	nt	14.1µM
O=c1[nH]c2ccc(Cl)cc2c(-c2ccccc2)c1SC(=S)N1CCOCC1	i	i	i	89µM
S=C(NCCCN(Cc1ccc(Cl)cc1)c1ccc(-c2ccccc2)cn1)NCCCN(Cc1ccc(Cl)cc1)c1ccc(-c2ccccc2)cn1	nt	i	i	i
CC1O[C@@H](O[C@@H]2C(O)C[C@H](O[C@@H]3C(O)C[C@@H](OC4CC[C@@]5(C)C6CC(O)[C@@]7(C)C(C8=CC(=O)OC8)CC[C@@]7(O)C6CC[C@@H]5C4)OC3C)OC2C)CC(O)[C@H]1O (some centres not stated)	i	nt	nt	i
COC(=O)C(NNc1ccccc1C)(NC(=O)c1ccc(F)cc1)C(F)(F)F (configuration not stated)	i	28µM	i	i
COc1cc2oc(=O)cc(-c3ccc(-c4ccc(NC(C)=O)cc4)cc3)c2c(OC)c1OC	i	nt	nt	?
CCc1c(C)sc(NC(=O)C2CCCCC2C(=O)O)c1C(N)=O (configuration not stated)	i	i	i	79µM
CCNC(=O)[C@@H]1CCCN1C(=O)[C@H](CCCN=C(N)N)NC(=O)[C@H](CC(C)C)NC(=O)[C@@H](Cc1c[nH]c2ccccc12)NC(=O)[C@H](Cc1ccc(O)cc1)NC(=O)[C@H](CO)NC(=O)[C@H](Cc1c[nH]c2ccccc12)NC(=O)[C@H](Cc1cnc[nH]1)NC(=O)[C@@H]1CCC(=O)N1	i	nt	nt	?
O=C(C[n+]1csc2ccccc21)c1ccccc1	nt	i	i	nt
COc1ccc(CN(Cc2ccccc2)C(C)=O)cc1COc1ccc(NC(C)=O)cc1	nt	i	i	i
O=C(CCCCCN1CCN(c2ccccc2-c2ccccc2)CC1)NC1CCCc2ccccc21 (configuration not stated)	i	i	i	i
SMILES	KAT2A inh	TrxR1 inh	TrxR1 substrate	VDR inh
O=C1OC(c2cccs2)=N/C1=C\c1ccc(-c2ccccc2Cl)o1	i	?	i	i
O=C1Oc2ccccc2C(=O)C1C(CC(O)c1ccc(-c2ccc(Br)cc2)cc1)c1ccccc1 (configuration not stated)	22µM	nt	nt	32µM
Nc1c(S(=O)(=O)O)cc(Nc2cccc3ccccc23)c2c1C(=O)c1ccccc1C2=O	12.6µM	nt	nt	35.5µM
Cc1ccc(-c2nn3c(C)nnc3s2)cc1NC(=O)c1ccc(-c2cccc(Cl)c2)o1	i	35µM	i	i
Cc1cc(-c2ccc(N=Nc3ccc4c(S(=O)(=O)O)cc(S(=O)(=O)O)c(N)c4c3O)c(C)c2)ccc1N=Nc1ccc2c(S(=O)(=O)O)cc(S(=O)(=O)O)c(N)c2c1O	3.16µM	nt	nt	?
CN1CCN(C(c2ccccn2)c2cc(Cl)c3cccnc3c2O)CC1 (configuration not stated)	i	?	i	50.1µM

Compound activity: PubChem BioAssay, National Center for Advancing Translational Sciences (NCATS)
